Assay outcomes (PubChem)
Sampled rows, rich in hits. Any-hit rate of the full collection: about 14%.
HCMV antiviral: human cytomegalovirus inhibition. HFF cells, HCMV-luciferase reporter, 72 h; hits give low values. activity change, negative = inhibition, % at 57.5 µM. 410,000 compounds, 4.5% hits. AID 1259415; in the data active = activity change below about -60%; inconclusive = no clear call, values can overlap the other calls; inactive = above about -39%
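HFF cells seeded 16 h at 37C, treated with compounds, infected with luciferase-reporter HCMV at MOI 1 PFU/cell; luciferase read at 72 h post infection, normalized to buffer-only and Salinomycin controls.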
FBPA Giardia inh: inhibitors of Giardia lamblia fructose-1,6-bisphosphate aldolase | A8B2U2 | purified Giardia FBPA | 290,000 compounds, 0.71% hits | Potency, µM (highest dose often 59.6 µM), inactives show at the highest dose activity, negative = inhibition, hits mostly inhibitors | AID 2451; also: potency is read from the fitted curve at half-maximal effect; nearly all actives have a fitted effect of over 55% in size
Target sequence (A8B2U2 whole entry, looked up): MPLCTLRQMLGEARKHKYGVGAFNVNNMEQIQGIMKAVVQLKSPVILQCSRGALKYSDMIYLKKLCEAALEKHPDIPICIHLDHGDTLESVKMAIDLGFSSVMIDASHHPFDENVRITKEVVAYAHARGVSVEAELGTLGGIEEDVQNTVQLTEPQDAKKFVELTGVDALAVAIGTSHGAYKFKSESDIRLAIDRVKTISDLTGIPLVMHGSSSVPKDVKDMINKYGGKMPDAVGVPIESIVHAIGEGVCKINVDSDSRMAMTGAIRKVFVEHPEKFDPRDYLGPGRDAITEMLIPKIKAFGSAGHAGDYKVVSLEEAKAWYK
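Giardia FBPA (40 nM reagent) was preincubated 10 min at RT with compound (up to 57.5 uM final), then substrate plus GAPDH/TPI/NAD/arsenate coupling system with diaphorase/resazurin was added; resorufin fluorescence (525/598 nm) was read after 20 min.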
Sm TGR inh: blocks Schistosoma mansoni thioredoxin glutathione reductase; Q962Y6; purified TGR, DTNB reduction, TNB absorbance 405 nm; Potency, µM (doses to about 114 µM), for the others: at the highest dose activity change, negative = inhibition, most hits filed as inhibitors; 360,000 compounds, 3% hits; also: potency is read from the fitted curve at half-maximal effect; nearly all actives have a fitted effect of over 60% in size
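TGR 20 nM + NADPH 100 uM (dispensed conc.), cpd preinc 15 min RT; start with NADPH (500 uM addition) then DTNB (15 mM addition). Kinetic TNB absorbance, 405 nm filter. Four-parameter Hill fit across titration.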
Pf growth 48h: P. falciparum growth inhibition at 48 hours (one generation). P. falciparum luciferase growth in erythrocytes, 48 h. Potency, µM (doses to about 28.7 µM), inactives show at the highest dose activity change, negative = inhibition, usual class: inhibitors. 310,000 compounds, 5.9% hits; also: potency is read from the fitted curve at half-maximal effect
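A one-generation exposure of luciferase-tagged malaria parasites in RPMI 1640/Albumax erythrocyte culture, 37 C and 5% CO2. Inhibition is inferred from decreased luminescence after adding detection reagent.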
Pf growth 96h: P. falciparum growth inhibition at 96 hour, primary screen for plastid delayed-death inhibitors; Potency, µM (series often up to 28.7 µM), without a hit: top-dose activity change, negative = inhibition, most hits filed as inhibitors; AID 504834; P. falciparum luciferase reporter growth, 96 h; 320,000 compounds, 6.9% hits; also: potency is read from the fitted curve at half-maximal effect
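Cell-based qHTS: luciferase-tagged P. falciparum in erythrocytes (2% hematocrit, 0.05% parasitemia final) incubated with compounds for 96 hours, 37 C, 5% CO2; luciferase detection reagent then added and luminescence measured.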
* marks the source's active call; other numbers are inactive results; ? = inconclusive; . = no result given; ! = a repeat was not active. Unless noted, calls follow the shape of the dose curve; as a rule, active = well fitted curve in the direction sought with a large enough effect; inconclusive = small, poorly fitted or top-dose-only effect, or another doubt; inactive = no such curve, though single readings can be large; an effect the other way counts as inactive or inconclusive. % is scaled to controls: 0 for no effect and ±100 for the full control effect.

SMILES	HCMV antiviral	FBPA Giardia inh	Sm TGR inh	Pf growth 48h	Pf growth 96h
CCCn1nnc(NC(=O)Cc2ccccc2)n1	27.1	3.5%	?	9.1%	37.9%
Cc1cc(O)c(C(c2ccccc2)N2CCCCC2)c(=O)n1Cc1ccco1 (centres undefined)	10.0	.	10µM*	.	.
Cc1ccc(N(C)C)cc1	36.7	.	.	.	.
Cc1c(C)c2ccc(OC(C)C(=O)N3C[C@H]4C[C@@H](C3)c3cccc(=O)n3C4)c(C)c2oc1=O (some centres undefined)	60.8	3.8%	-1.8%	20.1%	?
CCn1c([N+](=O)[O-])nc2c1c(=O)[nH]c(=O)n2C	-98.1*	12.6µM*	25.1µM*	-2.5%	?
OC(c1ccc(F)c(F)c1)c1nc(-c2ccc3ccccc3c2)cs1 (centres undefined)	13.7	.	.	.	.
CCCCC(c1nnnn1C1CCCC1)N1CCN(C(=O)c2ccco2)CC1 (centres undefined)	-27.3	4.8%	-28.2%	2.08µM*	.
O=[N+]([O-])c1ccc2nc(NS(=O)(=O)c3ccccc3[N+](=O)[O-])sc2c1	36.3	24.0%	-9.6%	38.4%	?
C=C1C[C@@]2(C)CCCC3=CC(=O)C=C[C@@]32Oc2ccccc21	-14.3	.	.	.	.
Nc1ccc2c(c1)OC1(CCCC1)O2	-86.4*	-8.9%	-18.3%	36.7%	4.15µM*
CCCCNC(=S)NNC(=O)c1cc(C2CC2)nc2ccccc12	-9.8	4.1%	8.0%	?	40.2%
CCN(CC)CCSc1nnc2c3ccccc3n(CCc3ccccc3)c2n1	-78.9*	-6.7%	43.4%	?	?
O=C(Nc1ccccc1N1CCCC1)C1CCN(C(=O)c2ccc(F)cc2)CC1	-32.3	.	-3.7%	?	1.6%
Cc1ccc(/C=N/Nc2cccc3cccnc23)c(O)c1	150.2	-16.6%	31.6µM*	0.3%	190.2%
O=C(O)c1ccc(NC(=S)NC(=O)c2ccc(-c3ccc(Br)cc3)o2)cc1	17.7	?	31.6µM*	?	67.1%
COc1cc(/C=N/NC(=O)c2cccc(S(=O)(=O)N3CCCC3)c2)cc(OC)c1O	-19.1	.	-10.5%	5.1%	12.6%
OCCNc1nc(Nc2cccc(O)c2)nc2ccccc12	?	-3.4%	7.6%	2.33µM*	0.104µM*
COc1ccc(N(C(=O)c2snc(C(N)=O)c2N)C(C(=O)NC2CCCC2)c2cc(OC)ccc2OC)c(OC)c1 (centres undefined)	-35.0	8.2%	-2.2%	1.85µM*	-9.7%
Cc1ccc(/C=C2\CC(C)CC3=C2NC(=S)NC3c2ccc(C)cc2)cc1 (centres undefined)	-23.1	1.0%	15.8µM*	?	?
O=C(NC1CC2CCCC(C1)N2C(=O)Nc1ccccc1F)C1CC1 (centres undefined)	11.0	-9.3%	-6.1%	10.8%	54.8%
COc1ccc(NC(=O)N(C)C[C@H]2Oc3c(NC(=O)c4ccncc4)cccc3C(=O)N([C@H](C)CO)C[C@@H]2C)cc1	-1.3	.	.	.	.
CCc1ccccc1NC(=O)C(CCSC)NS(=O)(=O)c1ccc2c(c1)oc(=O)n2C (centres undefined)	6.8	.	1.8%	.	.
Cc1cc(C)n(CC(O)Cn2c3ccccc3c3ccccc32)c(=O)n1 (centres undefined)	12.4	4.5%	-6.9%	.	?
CC(=O)c1ccc(NS(=O)(=O)c2ccc(-c3cnc(C4CC4)o3)cc2)cc1	1.4	.	0.6%	34.0%	-27.1%
FC(F)(F)c1nc(N2CCCC2)ncc1-c1nnnn1-c1ccc(Cl)cc1	-65.1*	-6.9%	-27.8%	.	-1.9%
SMILES	HCMV antiviral	FBPA Giardia inh	Sm TGR inh	Pf growth 48h	Pf growth 96h
CC1CN(C(NC(=O)C(C)(C)C)C(Cl)(Cl)Cl)CC(C)O1 (centres undefined)	-7.1	0.9%	35.5µM*	36.2%	211.8%
COc1ccccc1N1CCN(C(c2cccs2)c2nnnn2C2CCCC2)CC1 (centres undefined)	-16.4	0.5%	-0.3%	13.1µM*	137.3%
COc1cccc(CNC(=O)CCC2CCCN(C(=O)c3ccoc3)C2)c1 (centres undefined)	?	-0.2%	-18.9%	3.4%	1.7%
COc1ccccc1N1CN(S(=O)(=O)c2ccc(C)cc2)c2nc3ccccc3nc21	60.6	.	.	.	.
Cc1cc(/C=N/NC(N)=S)c(C)n1-c1ccc(Cl)c(Cl)c1	?	?	5.2%	13.1µM*	11.7µM*
CC(C)(C)NC(=O)CN(C(=O)CCC(=O)Nc1nccs1)c1cccc(C(F)(F)F)c1	2.9	8.4%	-2.2%	?	?
COC(=O)c1ccc(C(NC(=O)OCc2ccccc2)/C(=C/[C@@H](C)C(=O)N[C@@H](CO)Cc2ccccc2)c2cccnc2)cc1 (some centres undefined)	.	-2.0%	.	.	.
CCC(O)CNc1nc(-n2nc(C)cc2C)nc2sc3c(c12)CCCC3 (centres undefined)	.	11.9%	?	.	.
CCOc1ccc(C(=O)CC(C(=O)O)N2CCCCC2)cc1 (centres undefined)	.	.	6.31µM*	-25.9%	?
O=C(Cc1sc(-c2ccccc2Cl)nc1-c1ccccc1)Nc1ccccc1	-89.7*	4.5%	0.0%	-2.6%	.
COc1cc(/C=N/NC(=O)c2cccc([N+](=O)[O-])c2)ccc1O	-26.7	-10.7%	-4.6%	0.0%	13.4%
CC(NC(=O)CN1C(=O)NC(Cc2ccccc2)(Cc2ccccc2)C1=O)C12CC3CC(CC(C3)C1)C2 (centres undefined)	22.7	-7.9%	7.7%	.	11.7µM*
CCCSc1nc2cc(OC)c(OC)cc2c(=N)n1CCCN1CCOCC1	-25.3	-2.5%	-8.4%	11.7µM*	4.65µM*
Cc1ccc2oc(=O)c3cnn(CC(=O)Nc4cccc(C(F)(F)F)c4)c3c2c1	-4.8	.	-10.7%	.	.
CCCNC(=S)Nc1cc2oc3ccccc3c2cc1OC	7.1	.	-8.5%	?	3.29µM*
O=C(NC1CCCC1)C(c1ccc(F)cc1)N(Cc1ccc(F)cc1)C(=O)CCl (centres undefined)	-67.2*	-2.8%	5.62µM*	0.0%	-13.2%
COC(=O)C1=C(c2ccc(F)cc2F)C[C@@H]2CC[C@H]1N2C(=O)NCC1CC1	.	.	-5.8%	23.7%	39.2%
CCOC(=O)c1ccc(NC(=S)N(CCN(C)C)Cc2cccs2)cc1	-61.2*	2.3%	13.2%	-23.6%	-6.6%
O=C1NC(c2cc3ccccc3nc2Cl)Nc2ccccc21 (centres undefined)	24.7	-2.9%	5.4%	2.94µM*	1.85µM*
COc1ccc(CN(C)C(C)C(=O)Nc2ccc(S(=O)(=O)N3CCCC3)cc2)c(OC)c1OC (centres undefined)	.	-4.2%	9.3%	7.38µM*	4.15µM*
